Where “and” joins values, the source holds several entries; their conditions need not be identical. Identical values can stand only once. The whole screen tested about 360,000 compounds, of which about 3,500 (0.97%) were called active.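 How the source made its calls: active means activation above a per-plate cutoff, the mean activation of sample wells on that plate plus 3 SD (cut at about 8% in these data); inactive means the rest.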 For the sample, actives were picked, then their nearest neighbours and some compounds at random. A structure can be active in one record and inactive in another.
target: Melanocortin receptor 4 (Homo sapiens) (UniProt P32245); test: activators of MC4R beta-arrestin recruitment – cell-based, luminescence, agonist arm of biased-ligand search, primary screen (AID 540308); conditions: U2OS MC4R beta-arrestin complementation, at 8.9 µM, stronger effect = higher value, percent of melanotan II response, DMSO zero
Sequence (P32245 whole entry, looked up): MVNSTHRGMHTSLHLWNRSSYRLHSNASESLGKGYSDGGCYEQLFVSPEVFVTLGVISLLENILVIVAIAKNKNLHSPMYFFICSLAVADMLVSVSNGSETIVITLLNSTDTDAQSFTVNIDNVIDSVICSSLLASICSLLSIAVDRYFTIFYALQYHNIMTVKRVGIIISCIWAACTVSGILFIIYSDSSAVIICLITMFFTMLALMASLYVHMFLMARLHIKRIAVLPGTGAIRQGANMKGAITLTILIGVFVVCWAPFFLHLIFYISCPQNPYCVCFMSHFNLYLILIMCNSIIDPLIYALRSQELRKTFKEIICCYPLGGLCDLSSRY

Structure (SMILES)	activation
C/C(=N\OCC(=O)Nc1ccc(Br)cc1)c1cccs1	-4.16% (inactive)
O=C(COC(=O)Cn1cnc2ccccc21)Nc1cccc2c1C(=O)c1ccccc1C2=O	-2.17% (inactive)
CCOC(=O)C1CCCN(C(=O)c2cc(-c3cccs3)oc2C)CC1 (configuration not stated)	1.53% (inactive)
CC(C)c1ccc2c(c1)c(SC(C)(C)C)c(CC(C)(C)C(=O)O)n2Cc1ccc(Cl)cc1	15.9% (active)
COc1ccc(C(C)(NC(C)=O)c2nc(-c3ccc(S(C)(=O)=O)cc3)cs2)cc1 (configuration not stated)	-1.32% (inactive)
Cc1ccc(NC(=O)CCNS(=O)(=O)c2ccc3c(c2)oc(=O)n3C)cc1C	-0.21% (inactive)
CCOC(=O)C1CCCN(C(=O)c2ccc(C)c(F)c2)CC1 (configuration not stated)	-1.19% (inactive)
Cc1cccc(-c2cnc(C(O)c3ccc4ccccc4c3)[nH]2)c1 (configuration not stated)	3.46% (inactive)
COCCNC(=O)C1(C)CCCN(Cc2cccc(F)c2)C1 (configuration not stated)	-0.59% (inactive)
COc1ccc(Cc2nnc(NC(=O)c3cc(OC)c(OC)c(OC)c3)s2)cc1OC	0.62% (inactive)
CC(=O)NC(c1ccccc1)c1nc(-c2cccc(C(C)C)c2)cs1 (configuration not stated)	-1.73% (inactive)
O=c1[nH]cnc2c1c(-c1ccccc1)cn2-c1ccc(F)cc1	8.69% (active)
CCOc1cc(NC(=O)Nc2ccccc2)c(OCC)cc1NC(=O)CC	0.85% (inactive)
CCN(CC)c1ccc(/C=N/NC(=O)CNC(=O)c2cccs2)cc1	-1.48% (inactive)
Cc1cc(/C=C(/C#N)C(=O)Nc2ccc(Cl)cc2)c(C)n1-c1cccnc1	11.4% (active)
CC1(C(=O)NS(=O)(=O)C2CC2)CCCN(C(=O)CSc2ccccc2)C1 (configuration not stated)	0.3% (inactive)
CCOc1ccc(NC(=O)COc2ccc(C(=O)NC3CCCc4ccccc43)cc2OC)cc1 (configuration not stated)	9.26% (active)
O=C(c1ccccc1Oc1ccccc1)N1CCN(c2ccc(F)cc2)CC1	-0.88% (inactive)
Cc1nc2c(OCc3ccc(Cl)cc3Cl)cccn2c1N(C)CC1CC1	-3.94% (inactive)
CC(C)(C)c1nnc2sc(SCC(O)=C(C#N)c3nc4ccccc4[nH]3)nn2c1=O	-0.79% (inactive)
O=C(Nc1ccc(Cl)c(C(F)(F)F)c1)C1Cc2c(-c3ccccc3Oc3ccccc3)ccnc2O1 (configuration not stated)	-1.84% (inactive)
Cc1ccc(/C=N/NC(=O)COc2ccccc2-c2ccccc2)cc1	1.38% (inactive)

Structure (SMILES)	activation
COc1ccc(C(N)c2csc(NC(=O)Nc3cccc(C(F)(F)F)c3)n2)cc1 (configuration not stated)	9.99% (active)
CC(C)c1cccc(-c2csc(C(O)c3ccccc3)n2)c1 (configuration not stated)	5.31% (inactive)
Clc1ccccc1Nc1nc(NCc2cccs2)nc2ccsc12	15.7% (active)
Cc1cccc(/C(N)=N/OC(=O)c2ccccc2Cl)c1	-0.56% (inactive)
O=C(Nc1ccccc1)c1ccccc1Br	0.3% (inactive)
Cc1cccnc1CC(C)NC(=O)c1cc(COc2cncc(Cl)c2)on1 (configuration not stated)	0.62% (inactive)
O=C(Nc1ccc2oc(-c3ccccc3F)nc2c1)c1ccco1	-1.85% (inactive)
CSc1ccc(S(=O)(=O)NCc2ccc(Cl)cc2)cc1	10.2% (active)
COc1ccc(NC(=O)/C(C#N)=C\c2cc(OC)c(OCc3ccc(C(=O)O)cc3)cc2Br)cc1	-1.04% (inactive)
CCOC(=O)c1c(NC(=S)SC)sc(C(=O)N2CCc3ccccc3C2)c1C	-0.37% (inactive)
COc1ccc(CNC(=O)c2nnn(CC(=O)Nc3cc(C)cc(C)c3)c2N)cc1	0.3% (inactive)
CCCS(=O)(=O)NC(=O)C1(C)CCN(C(=O)c2sccc2C)C1 (configuration not stated)	-0.75% (inactive)
COc1ccc(Cn2c(C)c(C)c(C#N)c2NC(=O)Nc2ccc(F)cc2)cc1	9.65% (active)
Cc1ccc(Cc2cnc(N)s2)o1	0.06% (inactive)
COc1cc2ccccc2cc1C(=O)Nc1ccncc1	-0.89% (inactive)
COc1ccc(C)c(Cn2c(-c3nonc3N)nc3ccccc32)c1	12.1% (active)
CC(C)(C)OC(=O)N1CCC(NC(=O)c2[nH]cnc2C(=O)N[C@@H](Cc2ccccc2)C(=O)OCc2ccccc2)CC1	17.8% (active)
CC1=C(C/C=C(\C)CCCC(C)CCCC(C)CCCC(C)C)C(=O)c2ccccc2C1=O (configuration not stated)	-1.56% (inactive)
Cc1ccc(S(=O)(=O)N/N=C\c2cc3c(cc2[N+](=O)[O-])OCO3)cc1	-2.43% (inactive)
COc1cccc(CNc2nc(NCc3ccccc3OC)nc3ccsc23)c1	-1.7% (inactive)
COc1ccc(Nc2cc(=O)oc3ccccc23)cc1	-0.49% (inactive)
COc1cc(NC(=O)c2cncc(-c3ccc(C#N)cc3)c2)cc(C(=O)Nc2cccc(C(F)(F)F)c2)c1	2.04% (inactive) and 10.5% (active)

Structure (SMILES)	activation
COc1ccc(S(=O)(=O)N2CCC(C(=O)OCC(=O)c3ccccc3)CC2)cc1[N+](=O)[O-]	31.7% (active)
CCOC(=O)c1cccc(NC(=O)c2ccc(F)cc2F)c1	-1.66% (inactive)
O=C(COC(=O)c1ccccc1Cl)NC1CCCCCCC1	-2.78% (inactive)
COc1cc(/C=C(/NC(=O)c2ccccc2)C(=O)Nc2cccc(O)c2)c([N+](=O)[O-])cc1OC	0.1% (inactive)
CCOC(=O)c1c(NC(=O)CNC2CCCc3ccccc32)sc(C(N)=O)c1C (configuration not stated)	8.65% (active)
Cc1ccc(C)c(C(=O)COC(=O)Cn2[nH]c(=O)c3ccccc3c2=O)c1	-1.85% (inactive)
O=C(/C=C/c1ccccc1)Nc1nnc(SCC(=O)c2ccc3ccccc3c2)s1	-0.51% (inactive)
COc1c(C)cc(C(O)c2ncc(-c3cccc(C(F)(F)F)c3)[nH]2)cc1C (configuration not stated)	2.23% (inactive)
OC(c1ccc(Cl)c(F)c1)c1ncc(-c2ccccc2Cl)[nH]1 (configuration not stated)	5.44% (inactive)
Cn1c(=O)c2cc(NC(=O)NCCc3cccs3)ccc2n1Cc1cccc(C(F)(F)F)c1	-0.26% (inactive)
CCCC(=O)N1CCC1(C)C(=O)NS(=O)(=O)c1ccc(Cl)cc1 (configuration not stated)	-0.17% (inactive)
COc1ccc(C(CCN(Cc2ccc(OC)c(OC)c2)C(=O)CCl)c2ccccc2)cc1 (configuration not stated)	22.9% (active)
CC(C)(C(=O)N1CCC1(C)C(=O)NS(=O)(=O)c1ccc(Br)cc1)c1ccccc1 (configuration not stated)	-0.16% (inactive)
COc1ccc(C(=O)n2nc(-c3ccc(C)cc3)nc2N)cc1OC	15.4% (active)
COc1cc(NC(=O)c2ccccc2)c(OC)cc1NC(=O)Cc1ccccc1	-1.99% (inactive)
CC12CCC(=O)C=C1CCC1C2C(O)CC2(C)C1CCC2(O)C(O)CO (configuration not stated)	-0.23% (inactive)
Cc1ccc(F)c(S(=O)(=O)NC(=O)C2(C)CCN2C(=O)CCc2cccs2)c1 (configuration not stated)	0.83% (inactive)
CCc1nc2ccc(C(=O)Nc3ccc(OC)c(OC)c3)cn2c1N(C)C(=O)c1cccc(OC)c1	-1.68% (inactive)
O=C(NCc1cccnc1)c1cc(C2CCCN(C(=O)CCCc3ccccc3)C2)on1 (configuration not stated)	0.26% (inactive)
COc1ccccc1CNC(=O)c1cc(-c2cc(Cl)ccc2C)n[nH]1	-0.81% (inactive)
O=C(N[C@@H](Cc1ccccc1)C(=O)OCc1ccccc1)c1nc[nH]c1C(=O)N[C@@H](Cc1ccccc1)C(=O)OCc1ccccc1	0.69% (inactive)
CC(C)Oc1ccc(CN2CCC2(C)C(=O)NCc2ccc(C(F)(F)F)cc2)cc1 (configuration not stated)	0.02% (inactive)

Structure (SMILES)	activation
CCN(c1ccccc1)S(=O)(=O)c1ccc(C(=O)Nc2nccs2)cc1	8.9% (active)
O=C(CCCN1C(=O)/C(=C/c2cccs2)SC1=S)Nc1ccc(O)cc1	20.4% (active)
Cc1cc(=O)n2nc(N3CCCC(C(=O)NCc4ccc(Cl)cc4)C3)sc2n1 (configuration not stated)	-1.57% (inactive)
COc1ccc(-c2[nH]ncc2/C=N/NC(=O)c2cc(Br)ccc2O)c(OC)c1	0.86% (inactive)
Cc1ccc(O)c(NC(=S)NC(=O)COc2ccc(Br)cc2)c1	19.5% (active)
CCOC(=O)c1ccc(-c2ccc3ncnc(N(C)Cc4sccc4C)c3c2)o1	1.6% (inactive)
CC1(C(=O)NS(=O)(=O)Cc2cccc(Cl)c2)CCN1C(=O)Cc1ccccc1 (configuration not stated)	-0.92% (inactive)
NC(c1csc(NC(=O)Nc2ccccc2Oc2ccccc2)n1)c1ccccc1Cl (configuration not stated)	5.13% (inactive)
Cc1cccc(NC(=O)CN2CCN(CC(=O)NCC3(N4CCCCC4)CCCCC3)CC2)c1C	-0.84% (inactive)
COC(=O)c1ccc(CN2C(=O)C(Cc3ccccc3)ON=C2c2ncccc2C)o1 (configuration not stated)	0.08% (inactive)
Cc1nc2c(OCC(=O)C(C)(C)C)cccn2c1N(C)Cc1cccs1	-0.1% (inactive)
COc1ccc(OC)c(C(O)c2ncc(-c3cccc(C(F)(F)F)c3)[nH]2)c1 (configuration not stated)	-1.84% (inactive)
COc1ccc(-n2nnc3c(=O)n(CC(=O)OCc4ccccc4)cnc32)cc1	1.74% (inactive)
O=C(Nc1cccc2cccnc12)c1ccc2sc([C@H]3C[C@H](O)[C@@H](CO)O3)nc2c1	0.55% (inactive)
CC1(Oc2cccc(F)c2)CCN(Cc2ccccc2OC(F)F)C1 (configuration not stated)	-1.66% (inactive)
CC1(C(=O)NS(=O)(=O)c2cccc(F)c2)CCN1C(=O)c1cccc2ccccc12 (configuration not stated)	-0.68% (inactive)
CCc1nc2ccc(C(=O)N(C)CCN(C)C)cn2c1N(CC)CCOC	-1.01% (inactive)
COC(=O)c1ccc(NCc2cc(O)ccc2O)cc1	-1.55% (inactive)
COc1ccc2nc(NC(=O)c3ccc(Br)s3)sc2c1	16.2% (active)
Cc1cc2nc(SCCN3CCOCC3)[nH]c2cc1C	3.6% (inactive)
CCCNC(=O)c1cc(C2CCCCN2S(=O)(=O)c2cn(C)cn2)on1 (configuration not stated)	-0.95% (inactive)
